Data on 8 compounds can be found in PubChem BioAssay (NCI).

Among the test systems are NCI-H23 lung; NCI-H226 lung; NCI-H322M lung; HOP-62 NSCLC; NCI-H460 lung; A549/ATCC NSCLC; 786-0 renal; COLO 205 colon; DU-145 prostate; K-562 leukemia; MALME-3M melanoma; MDA-MB-231 breast; RXF 393 renal; SF-268 CNS; SF-295 CNS; SF-539 CNS; UACC-257 melanoma; M14 melanoma.
Experiment in all cases: NCI-60 one-dose screen, 48 h (100 = growth as untreated, 0 = no growth, -100 = all killed)
Holding throughout (conditions): 10 µM unless noted

Compounds without any hit were thinned out: in the full panel of roughly 83,000, 20% have a hit.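 Single-dose data. Exposure time 48 hours. Values below 10 considered active.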 A number with no mark means an inactive call. Calls of active or inactive are those of the source.

For `CCCCCCCCCCC(C[N+](C)(C)C/C=C/c1ccccc1)C(O)c1ccccc1` (stereo not drawn), the growth in the assay on NCI-H23 lung was 7.14% (active); with NCI-H226 lung, 29%; in the assay on NCI-H322M lung, 46.7%; in the assay on HOP-62 NSCLC, -30.3% (active); in the assay with NCI-H460 lung, 5.75% (active); in the assay on A549/ATCC NSCLC it was 54.5%. Further, the growth is -5.14% (active) with 786-0 renal; -89.2% (active) in the assay on COLO 205 colon; 1.19% (active) with DU-145 prostate; -35.9% (active) with K-562 leukemia; -28.6% (active) in the assay with MALME-3M melanoma; -55.9% (active) with MDA-MB-231 breast. The growth in the assay with RXF 393 renal was -54.3% (active); in the assay with SF-268 CNS, -0.479% (active); in the assay with SF-295 CNS, 35.6%; in the assay with SF-539 CNS it was 40.5%; with UACC-257 melanoma, 21%; in the assay with M14 melanoma, 6.02% (active).

`CCC(C)CC(N)O` (stereo not drawn): the growth with NCI-H23 lung is 105%; with NCI-H226 lung it was 98%; with NCI-H322M lung it was 116%; in the assay with HOP-62 NSCLC, 122%; in the assay on NCI-H460 lung, 108%; in the assay with A549/ATCC NSCLC it was 106%. The growth was 105% in the assay with 786-0 renal; 109% in the assay with COLO 205 colon; 114% in the assay on DU-145 prostate; 108% in the assay with K-562 leukemia; 130% in the assay with MALME-3M melanoma; 116% in the assay on MDA-MB-231 breast. Also, the growth with RXF 393 renal is 91.8%; in the assay with SF-268 CNS, 108%; in the assay with SF-295 CNS, 99.4%; with SF-539 CNS, 107%; with UACC-257 melanoma, 102%; in the assay on M14 melanoma it was 103%.

In the case of `CC(=O)Nc1nc(C)c(C(=O)NNS(=O)(=O)c2ccccc2)s1`, the growth with NCI-H23 lung is 109%; in the assay on NCI-H226 lung, 112%; in the assay on NCI-H322M lung, 99.4%; with HOP-62 NSCLC, -98.9% (active); in the assay on NCI-H460 lung, 110%; in the assay with A549/ATCC NSCLC, 103%. In addition, the growth in the assay on 786-0 renal is 92.6%; in the assay with COLO 205 colon, 119%; in the assay on DU-145 prostate it was 135%; with K-562 leukemia it was 149%; with MALME-3M melanoma, 96.5%; in the assay on MDA-MB-231 breast it was 107%. Besides, the growth with RXF 393 renal is 110%; with SF-268 CNS, 117%; with SF-295 CNS, 132%; in the assay on SF-539 CNS, 101%; in the assay on UACC-257 melanoma it was 103%; in the assay on M14 melanoma, 97.6%.

Turning to `N=C(c1ccccc1)N(Cc1ccccc1)Cc1ccccc1`, the growth in the assay on NCI-H23 lung is 92.9%; with NCI-H226 lung, 104%; in the assay with NCI-H322M lung, 84%; in the assay with HOP-62 NSCLC, 97.1%; in the assay on NCI-H460 lung, 98.3%; with A549/ATCC NSCLC, 90.3%. Besides, the growth with 786-0 renal was 86.5%; with COLO 205 colon it was 88.2%; in the assay with DU-145 prostate, 111%; in the assay with K-562 leukemia, 76.2%; in the assay with MALME-3M melanoma it was 93.8%; in the assay on MDA-MB-231 breast, 79.6%. Further, the growth with RXF 393 renal is 85%; in the assay on SF-268 CNS, 103%; with SF-295 CNS, 59.2%; with SF-539 CNS, 103%; in the assay with UACC-257 melanoma it was 94%; with M14 melanoma it was 78%.

With `COc1cc(-c2nn(-c3ccc(NC(=O)c4ccc(Cl)c(Cl)c4)cc3)cc2-c2ccncc2)ccc1Cl`, the growth with NCI-H23 lung was 77.8%; with NCI-H226 lung, 88.3%; in the assay on NCI-H322M lung, 101%; in the assay with HOP-62 NSCLC, 52.7%; in the assay on NCI-H460 lung, 48.3%; with A549/ATCC NSCLC it was 68.3%. Also, the growth in the assay with 786-0 renal is -34.5% (active); in the assay with COLO 205 colon, 52.6%; in the assay on DU-145 prostate, 82%; with K-562 leukemia it was 17%; in the assay on MALME-3M melanoma it was 111%; in the assay with MDA-MB-231 breast, 54.9%. In addition, the growth is -55.1% (active) in the assay with RXF 393 renal; 67.6% with SF-268 CNS; -42.3% (active) in the assay on SF-295 CNS; 47.7% with SF-539 CNS; 110% with UACC-257 melanoma; 62.3% with M14 melanoma.

For `COC(=O)/C=C1/CCCCC1(C)C(=O)OC` (stereo not drawn), the growth with NCI-H23 lung was 109%; with NCI-H226 lung, 102%; with NCI-H322M lung it was 105%; in the assay on HOP-62 NSCLC, 105%; in the assay on NCI-H460 lung, 107%; with A549/ATCC NSCLC, 101%. The growth with 786-0 renal is 96.4%; in the assay with COLO 205 colon, 120%; with DU-145 prostate it was 112%; in the assay on K-562 leukemia it was 103%; in the assay with MALME-3M melanoma, 109%; with MDA-MB-231 breast it was 110%. The growth with RXF 393 renal was 106%; in the assay on SF-268 CNS, 110%; with SF-295 CNS, 120%; in the assay with SF-539 CNS it was 119%; with UACC-257 melanoma, 98.4%; in the assay with M14 melanoma, 101%.

With `COc1ccc(C(=O)NCCNc2nccc(-c3c(-c4ccc(F)cc4)nc4sccn34)n2)cc1`, the growth is 70.7% in the assay with NCI-H23 lung; 54.8% in the assay with NCI-H226 lung; 68.1% in the assay on NCI-H322M lung; 64.8% with HOP-62 NSCLC; 26.1% in the assay on NCI-H460 lung; 34% with A549/ATCC NSCLC. Further, the growth in the assay with 786-0 renal was 48.9%; with COLO 205 colon it was 47%; with DU-145 prostate, 59.1%; in the assay on K-562 leukemia, 59.5%; in the assay with MALME-3M melanoma, 76%; in the assay on MDA-MB-231 breast it was 62.2%. The growth in the assay on RXF 393 renal is 72%; with SF-268 CNS, 59.2%; in the assay on SF-295 CNS, 61.6%; in the assay on SF-539 CNS, 79.1%; with UACC-257 melanoma it was 89%; in the assay on M14 melanoma, 55.6%.

In the case of `COCn1c(C(=O)OC)cc2oc(/C=C3/SC(=S)N(N)C3=O)cc21`, the growth was 103% in the assay with NCI-H23 lung; 115% with NCI-H226 lung; 77.5% with NCI-H322M lung; 122% in the assay with HOP-62 NSCLC; 105% with NCI-H460 lung; 105% in the assay with A549/ATCC NSCLC. In addition, the growth with 786-0 renal was 96.5%; with COLO 205 colon it was 110%; in the assay with DU-145 prostate it was 94.1%; in the assay on K-562 leukemia, 63.7%; in the assay with MALME-3M melanoma it was 45.8%; with MDA-MB-231 breast, 110%. In addition, the growth in the assay on RXF 393 renal was 27.6%; in the assay on SF-268 CNS it was 73.1%; in the assay on SF-295 CNS, 82.3%; in the assay with SF-539 CNS, 90.3%; in the assay with UACC-257 melanoma, 113%.
